Rows were chosen to be rich in hits. Some 10% of all compounds tested hit in one or more screens of this group.
G9a inh: qHTS Assay for Inhibitors of Histone Lysine Methyltransferase G9a; 350,000 compounds, 8.8% hits; Potency, µM (titrated, usually from 102 µM), most hits filed as inhibitors; G9a H3K9 monomethylation, AlphaScreen, 2 h; AID 504332, 2011; Histone-lysine N-methyltransferase EHMT2 (Homo sapiens), Q96KQ7; note: nearly all actives have a fitted effect of over 75% in size
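Compounds were preincubated with 20 nM G9a for 15 min, after which biotinylated H3K9 peptide (500 nM) and SAM (20 uM) started a 2 h room-temperature reaction. Monomethylated product was quantified by antibody-based AlphaScreen chemiluminescence.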
JMJD2A Tudor: qHTS Assay for Inhibitors of JMJD2A-Tudor Domain; Lysine-specific demethylase 4A (Homo sapiens), O75164; Potency, µM (series often up to 114 µM), usual class: inhibitors; 390,000 compounds, 4.4% hits; AlphaScreen JMJD2A-Tudor / H3K4me3 peptide binding; note: nearly all actives have a fitted effect of over 50% in size
CtBP-E1A blk: qHTS Assay for Inhibitors of the CtBP/E1A Interaction; CtBP / adenovirus E1A interaction (AlphaScreen); AlphaScreen GST-E1A/His-CtBP binding, 1536-well; active compounds read low; activity change, % (no concentration beside the values); 340,000 compounds, 0.49% hits; AID 651724, 2012; in the data active = activity change below about -65%; inconclusive = mostly about -30% to -63%
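Protein mix (5X: 125 nM each GST-E1A, His-CtBP) was incubated with pinned compound 2 h at 37 deg C in dark, in 50 mM Tris pH 8.0 buffer with 300 mM NaCl. Glutathione donor and nickel acceptor beads followed; AlphaScreen signal read after 1 h.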
Six1-Eya2 inh: qHTS Assay for Inhibitors of the Six1/Eya2 Interaction; 360,000 compounds, 0.56% hits; AlphaScreen GST-Six1/His-Eya2 binding, biochemical; active compounds read low; AID 651725, 2012; Homeobox protein SIX1 (Homo sapiens) + Protein phosphatase EYA2 (Homo sapiens), …; activity change, % (test concentration not listed); in the data active = activity change below about -65%; inconclusive = mostly about -30% to -63%
Target sequence (O00167 whole entry, looked up): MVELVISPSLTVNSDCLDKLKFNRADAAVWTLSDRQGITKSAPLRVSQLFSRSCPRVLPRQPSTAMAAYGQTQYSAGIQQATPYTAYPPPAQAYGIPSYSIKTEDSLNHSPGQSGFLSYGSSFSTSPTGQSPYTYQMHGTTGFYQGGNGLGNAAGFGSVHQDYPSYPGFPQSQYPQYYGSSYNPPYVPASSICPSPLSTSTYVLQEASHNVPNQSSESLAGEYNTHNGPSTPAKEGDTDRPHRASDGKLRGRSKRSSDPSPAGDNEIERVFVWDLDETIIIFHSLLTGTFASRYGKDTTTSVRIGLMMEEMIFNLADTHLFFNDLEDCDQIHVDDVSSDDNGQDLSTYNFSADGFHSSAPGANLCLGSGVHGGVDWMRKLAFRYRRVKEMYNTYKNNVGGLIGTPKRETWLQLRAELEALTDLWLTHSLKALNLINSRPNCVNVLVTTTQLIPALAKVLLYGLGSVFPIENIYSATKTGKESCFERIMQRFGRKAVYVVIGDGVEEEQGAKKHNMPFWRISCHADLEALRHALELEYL
Target sequence (Q15475 whole entry, looked up): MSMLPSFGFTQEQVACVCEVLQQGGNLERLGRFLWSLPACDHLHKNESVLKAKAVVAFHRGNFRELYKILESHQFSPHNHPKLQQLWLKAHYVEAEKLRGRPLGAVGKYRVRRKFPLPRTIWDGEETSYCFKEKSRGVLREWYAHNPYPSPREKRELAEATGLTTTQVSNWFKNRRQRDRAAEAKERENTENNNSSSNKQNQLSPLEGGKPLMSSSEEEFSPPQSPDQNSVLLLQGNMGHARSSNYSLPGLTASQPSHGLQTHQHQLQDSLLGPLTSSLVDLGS
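AlphaScreen luminescence read after one hour at 37 °C in darkness. Pin-transferred compounds met GST-Six1 and His-Eya2 protein (5X stock 250 nM/500 nM) plus glutathione donor and Ni-chelate acceptor beads (5X, 50 ug/mL).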
HP1b chromo inh: HTS for Inhibitors of HP1-beta Chromodomain Interactions with Methylated Histone Tails; Chromobox protein homolog 1 (Homo sapiens), P83916; AlphaScreen HP1-beta / biotin-H3K9me3 peptide binding; Potency, µM (highest dose often 114 µM), usual class: inhibitors; 390,000 compounds, 0.56% hits; note: nearly all actives have a fitted effect of over 70% in size
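AlphaScreen: HP1-beta (50 nM) preformed 30 min with biotin-H3(1-18)K9me3 peptide (50 nM) in PBS pH 7.4, 0.01% Tween-20. Compound added for 30 min at RT, then streptavidin donor/nickel chelate acceptor beads (10 ug/mL) for 30 min.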
BAZ2B block: qHTS Assay for Inhibitors of BAZ2B | Bromodomain adjacent to zinc finger domain protein 2B (Homo sapiens), Q9UIF8 | AlphaScreen BAZ2B-H3K14Ac peptide displacement | Potency, µM (series often up to 114 µM), usual class: inhibitors | 360,000 compounds, 4.4% hits | AID 504333, 2011; note: nearly all actives have a fitted effect of over 60% in size
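Compounds, titrated to a top concentration of 110 uM, were incubated 30 min at room temperature with preformed BAZ2B/acetyl-K14 H3 peptide complex (50 nM each). Proximity signal was measured by AlphaScreen after 20 min with beads.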
A number is an active result; 0 = inactive; ? = inconclusive; - = no result given; ! = not confirmed by another sample; [ ] = remark or other dose. Unless noted, calls come from the whole dose curve; as a rule, active = well fitted inhibition curve with a large enough effect; inconclusive = small, poorly fitted or top-dose-only effect; inactive = no such curve, though single readings can be large or run the other way.

SMILES | G9a inh | JMJD2A Tudor | CtBP-E1A blk | Six1-Eya2 inh | HP1b chromo inh | BAZ2B block
CC1N=C2c3ccccc3N=C(SCC(=O)NCCc3ccccc3)N2C1=O (configuration not stated) | ? | 0 | - | - | 0 | 0
COc1ccc(N2CC(NC(=O)COc3ccccc3F)CC2=O)cc1OC (configuration not stated) | 0 | 0 | - | - | 0 | 0
O=C(Nc1ccc(F)c(Cl)c1)N1CC=C(c2c[nH]c3ccccc23)CC1 | ? | ? | - | - | 0 | ?
CCSc1ncc(/C=N/Nc2ccc(F)cc2)n1C | 25µM | ? | 0 | 0 | 0 | ?
CC1CCN(S(=O)(=O)c2cc(C(=O)NCCc3ccccc3)n(C)c2)CC1 | 0 | 0 | - | - | 0 | 0
CCOc1cc(N2CCOCC2)c(OCC)cc1NC(=O)CSc1ccccc1C(=O)O | 7.94µM | 0 | 0 | 0 | 0 | 79.4µM
CC1CN(S(=O)(=O)c2cccc(-c3csc(-c4ccccc4)n3)c2)CC(C)O1 (configuration not stated) | 18µM | 0 | 0 | 0 | 0 | 0
CSc1nc(-c2ccco2)nn1C(=O)c1ccco1 | 40µM | 0 | 0 | 0 | 0 | 0
COC(=O)C1(Cc2ccccc2)NC(c2ccccc2C)C2C(=O)N(c3ccc4c(c3)OCO4)C(=O)C21 (configuration not stated) | 0.79µM | 0 | 0 | 0 | 0 | 0
O=C1NN(c2ccc(F)cc2)C(=O)/C1=C\C=C\c1ccco1 | ? | ? | 0 | 0 | 0 | 0
COCCN1C(=O)c2[nH]nc(-c3ccccc3O)c2C1c1ccc(OCc2ccccc2)c(OC)c1 (configuration not stated) | 0 | ? | - | - | 0 | ?
CNc1oc(-c2cccs2)nc1S(=O)(=O)c1ccccc1 | ? | 0 | 0 | 0 | 0 | 0
Cc1ccc(N2C(=O)C(CC(=O)Nc3ccccc3)N(CCC3=CCCCC3)C2=O)cc1 (configuration not stated) | 0 | 0 | - | - | 0 | ?
NC(CSC(c1ccccc1)(c1ccccc1)c1cccc2ccccc12)C(=O)O (configuration not stated) | - | 56µM | 0 | 0 | ? | -
CCOc1ccc(-n2c(C)nc3cc(C(=O)NCc4ccc(C)cc4)ccc32)cc1 | 0 | 0 | - | - | 0 | 0
COc1ccccc1NS(=O)(=O)c1ccc2[nH]c(=S)oc2c1 | - | 0 | 0 | 0 | 0 | -
CCn1c(C)[n+](CC)c2ccc(C(=O)N(C)c3ccccc3)cc21 | 35µM | 0 | - | 0 | 0 | 0
O=S(=O)(c1ccccc1)c1nc(-c2ccco2)oc1NCCCN1CCOCC1 | 14µM | 0 | 0 | 0 | 0 | 0
COc1ccc(-c2cc3nc(C)c(CCC(=O)N4CCN(c5cccc(Cl)c5)CC4)c(C)n3n2)c(OC)c1 | ? | 0 | - | - | 0 | ?
N#Cc1nc(NCC(F)F)c2ncn(-c3cc(F)cc(F)c3)c2n1 | - | 0 | - | - | - | -
Cc1[nH]n(-c2ccccc2)c(=O)c1C=Nc1cccc(F)c1 | 44.7µM | 0 | 0 | 0 | 0 | 0
c1cc2nc(C34CC5CC(CC(C5)C3)C4)[nH]c2cn1 | 14.1µM | 22.4µM | 0 | 0 | ? | 50.1µM
COc1cc(-c2n[nH]c(=S)n2-c2ccc(Br)cc2)cc(OC)c1OC | - | 50µM | 0 | 0 | 0 | 0
COc1ccc(S(=O)(=O)c2c(O)c3ccc(C(=O)Nc4ccc(F)cc4)cc3[nH]c2=O)cc1 | 0 | 50µM | 0 | ? | 0 | 0
O=C(c1cc(C2CC2)on1)N1CCCC(N2CCN(c3cccc(C(F)(F)F)c3)CC2)C1 (configuration not stated) | 79.4µM | 0 | 0 | 0 | 0 | 0
SMILES | G9a inh | JMJD2A Tudor | CtBP-E1A blk | Six1-Eya2 inh | HP1b chromo inh | BAZ2B block
COc1ccc(/C=N/NC(=O)c2cccnc2)cc1Cn1nc([N+](=O)[O-])c(Br)c1C | 50µM | - | - | - | - | 0
O=C(O)c1ccccc1-c1nc2cc(Cl)ccc2c(=O)n1O | 0 | 0 | 0 | 0 | 0 | 79µM
CCOC(=O)c1c(Oc2ccc(OC)cc2)nnc(-c2ccccc2)c1-c1ccccc1 | 0 | 0 | - | - | 0 | 0
O=C(CCS(=O)(=O)Cc1ccccc1)N1CCc2ccccc2C1 | 0 | 0 | 0 | 0 | 0 | 0
C=CCN(CC=C)c1nc2ccccc2nc1C(C#N)C(=O)OCCOC (configuration not stated) | 50.1µM | 0 | 0 | 0 | 0 | 0
COCCCNC(=O)c1cnc2c(-c3ccc(F)cc3)c(C)nn2c1C | 0 | 0 | - | - | 0 | 0
N#CC1=C2SCN(C3CCCCC3)CN2C(=O)CC1c1ccc(Cl)cc1 (configuration not stated) | 2µM | 16µM | - | - | ? | -
CC(C)(C)n1nnnc1C(c1cccnc1)N(Cc1ccccc1)Cc1ccco1 (configuration not stated) | 0[12.7 µM] | 0 | 0 | 0 | 0 | 0
C=CCn1c(SCc2nc3sc(C(=O)O)c(C)c3c(=O)[nH]2)nnc1-c1ccccc1 | ? | 25.1µM | 0 | 0 | 0 | ?
CC(C)CC(NC(N)=O)C(=O)OCC(=O)Nc1ccc(OC(F)F)cc1 (configuration not stated) | 0 | 39.8µM | 0 | 0 | 0 | 0
CC/C(=C/c1sc2ccc(C)cc2[n+]1CCO)SC | - | ? | 0 | 0 | 0 | ?
Cc1ccc(NCc2ccc(Cl)nc2)c(NCc2ccc(Cl)nc2)c1 | 35.5µM | 0 | 0 | 0 | 0 | 35.5µM
Cc1ccc(Sc2c(C)nn(C(C)(C)C)c2OC(=O)C(C)(C)C)cc1 | 0 | 0 | - | - | 0 | 0
O=c1oc(Nc2cccc(F)c2)nc2ccccc12 | 0 | 0 | 0 | 0 | 0 | 0
Cc1nc(N2CCN(C)CC2)c2sc(=S)n(C)c2n1 | 0 | 0 | 0 | 0 | 0 | 0
CCOC(=O)N1CCN(S(=O)(=O)c2ccc(C(=O)Nc3nc4ccccc4s3)cc2)CC1 | 50.1µM | 0 | 0 | 0 | 0 | 0
N#CC(C#N)=C1C=C2C=C(N3CCCCC3)CCC2CC1 (configuration not stated) | ? | ? | 0 | 0 | ? | 44.7µM
CCSC1=N/C(=C\C=C2/Oc3ccccc3N2CC)C(=O)S1 | 13µM | 35µM | 0 | 0 | ? | 32µM
CCc1ccc(-c2nn(CC(=O)Nc3ccccc3C)c3c2cnc2ccc(C)cc23)cc1 | 0 | 0 | - | - | 0 | 0
Cc1cccc(NC(=O)CSc2cccc3cccnc23)c1 | 0 | 0 | - | -81.3 | 0 | 0
COc1cc(C2CC(=O)Oc3c2c(=O)n(C)c2ccccc32)cc(OC)c1OC (configuration not stated) | 0 | 0 | - | 0 | ? | 50µM
